# Laboratory results as given in PubChem BioAssay AID588742 (Southern Research Specialized Biocontainment Screening …, 2011).
# Out of some 1,800 compounds screened, about 410 (23%) were called active. No rule for the calls is given here. Only a sample is shown. Results with a measured potency or affinity are listed apart.
# Assay: Vero cell cytotoxicity, cytotoxicity control for flavivirus capping enzyme inhibitors (AID 588742)
# Details: Vero cells viability, cytotoxicity counter-screen; series mostly up to 40 µM
row,Compound,outcome
1,Nc1cc2nsnc2cc1Br,inactive
2,COc1cccc(/C=C2\Oc3cc(OCC(=O)N4Cc5ccccc5C[C@H]4C(=O)O)ccc3C2=O)c1,inactive
3,O=C(N/N=C/c1ccc(N2CCOCC2)o1)c1cccc([N+](=O)[O-])c1,inactive
4,O=C(O)c1ccc(-n2nc(C(F)(F)F)c3c2-c2ccoc2CC3)cc1,inactive
5,O=C(Nc1cc(C(=O)Nc2ccccc2C(=O)O)cc(C(=O)Nc2ccccc2C(=O)O)c1)c1ccccc1,inactive
6,O=C(NNc1cc(Br)c(O)c(Br)c1)c1ccccc1,inactive
7,O=C(Nc1ccccc1C(=O)O)c1cccc(C(=O)Nc2ccccc2C(=O)O)c1,inactive
8,O=C(O)c1ccccc1-c1ccccc1C(=O)Nc1ccc2c(c1)C(=O)c1ccccc1-2,inactive
9,O=C(O)CCN1C(=O)/C(=C\c2cccc(OCc3ccccc3)c2)SC1=S,inactive
10,O=c1c(C(c2ccc(O)cc2)c2c(O)nc3n(c2=O)CCS3)c(O)nc2n1CCS2,inactive
11,O=C1CC(=Nc2ccc([N+](=O)[O-])cc2)NN1c1c(Cl)cc(Cl)cc1Cl,inactive
12,CCOC(=O)Cc1cc(=O)c2c(=O)n(-c3ccccc3)[nH]c2[nH]1,inactive
13,CCC1(C)Cc2c(C#N)c(N)sc(=S)c2CO1 (stereo not given),inactive
14,CC(=O)/C(=N/Nc1ccccc1)Sc1nnc(CCc2ccccc2)n1-c1ccccc1,inactive
15,CCc1nnc(NC(=O)CCC(=O)N2CCN(c3ccccn3)CC2)s1,inactive
16,CCOC(=O)Nc1sc(NS(=O)(=O)c2ccccc2)nc1C,inactive
17,CCc1nnc(NS(=O)(=O)c2ccc(NC(=S)NC(=O)/C=C/c3ccc(C(C)C)cc3)cc2)s1,inactive
18,CCc1nnc(NS(=O)(=O)c2ccc(NC(=S)NC(=O)/C=C/c3ccc(F)cc3)cc2)s1,inactive
19,CCC(=O)Nc1ccc2nc3c(=O)[nH]c(=S)[nH]c3nc2c1,inactive
20,C=CCOc1ccc(/C=C2\SC(=S)N(NS(=O)(=O)c3ccc(C)cc3)C2=O)cc1,inactive
21,O=C(CNc1cccc2ccccc12)N/N=C/c1ccc(C(=O)O)cc1,inactive
22,CCC1(c2ccccc2)NC(=S)N(c2cccc(C)c2C)N1 (stereo not given),inactive
23,O=C(O)/C=C/C(=O)c1ccc2c(c1)NC(=O)CO2,inactive
24,COc1cc(/C=C2/SC(=S)N(CC(=O)O)C2=O)ccc1OC(=O)c1cccs1,inactive
25,CC(C)C(=O)OC1CCS(=O)(=O)c2sccc21 (stereo not given),inactive

row,Compound,outcome
1,CCCc1nc(C)c2c(=O)[nH]c(-c3cc(S(=O)(=O)N4CCN(CC)CC4)ccc3OCC)nn12,inactive
2,COc1cccc(CNc2ccc(N3CCCCC3)cc2)c1OC,inactive
3,CCOc1c(Br)cc(CNc2ccc(N3CCN(C(C)=O)CC3)cc2)cc1OC,inactive
4,Cc1nn(-c2ccccc2)c(Cl)c1/C=C1\SC(=S)N(CCCCCC(=O)O)C1=O,inactive
5,CC(=O)Nc1ccc(NS(=O)(=O)c2ccccc2)c2ccccc12,inactive
6,CCOC(=O)c1c(C)oc2c1cc(NS(=O)(=O)c1ccc(C(=O)O)cc1)c1ccccc12,inactive
7,CCOc1cc(NS(=O)(=O)c2ccccc2)c(OCC)cc1NC(=O)c1ccco1,inactive
8,COC(=O)c1c(C)oc2c1cc(NS(=O)(=O)c1ccc(C(=O)O)cc1)c1ccccc12,inactive
9,COc1ccccc1/C=C1/C(=O)ON=C1C,inactive
10,Cc1ccc(N2C(=O)c3ccccc3C2C(=O)c2ccc(O)cc2O)cc1 (stereo not given),inactive
11,CC1=C(C#N)c2nc(N)c(C#N)c(C)c2/C1=C\c1ccc(OCC(=O)O)c(Cl)c1,inactive
12,NC(=S)c1cc2cc(Br)ccc2oc1=O,inactive
13,CC(=O)C(=Cc1cc(C)n(-c2ccccc2)c1C)C(C)=O,inactive
14,CCN(CCCNc1cc2c(c(N)c1S(=O)(=O)O)C(=O)c1ccccc1C2=O)c1ccccc1,inactive
15,CCC(=O)Nc1cc(C(=O)O)ccc1Sc1ccc(C)cc1,inactive
16,CCOC(=O)Cc1csc(NC(=O)NC2(C(F)(F)F)Oc3ccccc3O2)n1,inactive
17,O=C(O)CCCN1C(=O)/C(=C/C=C/c2ccco2)SC1=S,inactive
18,O=C(O)CCCN1C(=O)/C(=C\c2ccco2)SC1=S,inactive
19,O=S(=O)([O-])CCC[n+]1c(SCCCS(=O)(=O)O)sc2ccc(Cl)cc21,inactive
20,O=C(O)COc1ccccc1/C=N/Nc1ccc(S(=O)(=O)Nc2ccc(Cl)cc2)cc1[N+](=O)[O-],inactive
21,CCc1ccc(S(=O)(=O)Nc2ccc(O)c3ccccc23)cc1,inactive
22,O=C(NNS(=O)(=O)c1ccc([N+](=O)[O-])cc1)c1ccc2ccccc2c1O,inactive
23,O=C(O)CSc1c(O)c2ccccc2[nH]c1=O,inactive
24,N#C/C(=C\c1ccccc1)C(=O)NNS(=O)(=O)c1cccc([N+](=O)[O-])c1,inactive
25,O=C(O)c1ccccc1NS(=O)(=O)c1cccc(NS(=O)(=O)c2cc(Br)ccc2Br)c1,inactive

row,Compound,outcome
1,O=S(=O)(Nc1ccc(O)c2ccccc12)c1ccc(F)cc1,inactive
2,O=C(O)CSc1nc(-c2ccc(Cl)cc2)nc2c1oc1ccccc12,inactive
3,Cc1nnc(SCC2=C(C(=O)O)N3C(=O)C(NC(=O)c4cccc(F)c4F)C3SC2)s1 (stereo not given),inactive
4,CC1(OC(=O)CCc2ccccc2)C(=O)C=C2C=C(c3ccc(C#N)cc3)N(Cc3ccccc3)C=C2C1=O (stereo not given),inactive
5,O=C1NN(c2cccc(Br)c2)C(=O)/C1=C/c1ccc(-c2cc([N+](=O)[O-])ccc2O)o1,inactive
6,Cc1ccc([C@@H]2CC=C(C(=O)O)[C@H](c3ccc(Br)cc3)N2S(=O)(=O)c2ccccc2C)cc1,inactive
7,CCCc1cc(=O)oc2c(CN3CCCC3)c(O)c(Cl)cc12,inactive
8,Cc1ccc(CSc2nnc3c(n2)OC2(Nc4ccccc4-3)C(=O)Nc3ccc(F)cc32)cc1 (stereo not given),inactive
9,CCN(CCCNC(=O)CCc1nc(-c2ccc(OC)cc2)no1)c1cccc(C)c1,inactive
10,CCN(CC)c1ccc(C2C3CCCCC3(O)CCN2CC(=O)N2CCCCC2)cc1 (stereo not given),inactive
11,CCN(/N=C/c1ccc(N(C)C)cc1)c1nc2ccccc2[nH]1,inactive
12,COc1ccccc1NS(=O)(=O)c1ccc(N/N=C/c2ccccc2OCC(=O)O)c([N+](=O)[O-])c1,inactive
13,O=C1NN(c2cccc(Br)c2)C(=O)/C1=C\c1ccccc1,inactive
14,N#CC1C(=O)c2ccccc2C1c1ccccc1 (stereo not given),inactive
15,CCCCCCn1c(=O)c(-c2ccccc2)c(O)c2ccccc21,inactive
16,COc1ccc(S(=O)(=O)CC(=O)c2cc3cc(Br)ccc3oc2=O)cc1,inactive
17,CCOc1ccc(/C=C/c2[nH]c(=O)[nH]c(=O)c2[N+](=O)[O-])cc1,inactive
18,COc1ccc(OC)c(/C=C2\SC(=S)N(NS(=O)(=O)c3ccc(C)cc3)C2=O)c1,inactive
19,O=C(CC(Nc1ccccc1Cl)C(=O)O)c1ccccc1 (stereo not given),inactive
20,CCCOC(=O)c1c(NC(=O)C2C3C=CC(C3)C2C(=O)O)sc2c1CCC(C)C2 (stereo not given),inactive
21,N#CCC(=O)N/N=C/c1ccc(OCC(=O)Nc2ccc(F)cc2)cc1,inactive
22,COC(=O)C1=C(C(=O)OC)C(c2ccccc2O)c2sc(=O)[nH]c2S1 (stereo not given),inactive
23,O=c1[nH]c(/C=C\c2ccc(O)c(O)c2)nc(O)c1[N+](=O)[O-],inactive
24,Cc1c(N=C2C=C(Br)C(=O)C(Br)=C2)c(=O)n(-c2ccccc2)n1C,inactive
25,Cc1c(N2C(=O)/C(=C3\C(=O)N(CC(=O)O)c4ccccc43)SC2=S)c(=O)n(-c2ccccc2)n1C,inactive

row,Compound,outcome
1,COc1ccccc1/C=C1\SC(=S)N(NS(=O)(=O)c2ccccc2)C1=O,inactive
2,COc1ccc(S(=O)(=O)Nc2cc3c4c(c2)C(C)C(=O)N4CCC3)cc1OC (stereo not given),inactive
3,CC(=O)N1CCN(c2ccc(NCc3cccc(C)c3)cc2)CC1,inactive
4,N#C/C(=C\c1ccc(C#N)cc1)C(=O)c1ccccc1,inactive
5,O=C1c2ccccc2C(=O)c2c1cccc2N(CCO)CCO,inactive
6,O=C1C(=NO)CCc2ccccc21,inactive
7,CCn1c2ccccc2c2cc(NC(=O)c3ccc(Br)o3)ccc21,inactive
8,CCCCCCSc1nc(O)c(C2OC(=O)c3c2ccc(OC)c3OC)c(=O)n1-c1ccccc1 (stereo not given),inactive
9,c1cc2c(cc1NC1CCCCCC1)OCO2,inactive
10,O=C(O)c1[nH]c2ccccc2c1C(c1cc(Cl)cc([N+](=O)[O-])c1O)c1c(C(=O)O)[nH]c2ccccc12,inactive
11,O=C(O)c1cc(N/N=C/c2ccc(-c3ccccc3)cc2)ccc1Cl,inactive
12,O=C(O)CN1C(=O)/C(=C\c2ccccc2OCc2ccc(Cl)cc2)SC1=S,inactive
13,O=C(O)CN1C(=O)/C(=C\c2cc([N+](=O)[O-])ccc2OCc2ccccc2Cl)SC1=S,inactive
14,O=C(O)CN1C(=O)/C(=C\c2ccccc2OCc2ccccc2)SC1=S,inactive
15,O=C(O)CCCN1C(=O)/C(=C\c2ccccc2OCc2ccccc2)SC1=S,inactive
16,CC1=C/C(=C(\c2cc(C)c(O)c(Br)c2)c2ccccc2S(=O)(=O)O)C=C(Br)C1=O,inactive
17,Cc1ccc(S(=O)(=O)N2CCC(C(=O)OC(C)C(=O)NC3CCCCC3C)CC2)cc1C (stereo not given),inactive
18,CN(C)c1ccc2cc(S(=O)(=O)O)cc(O)c2c1,inactive
19,Cc1nc2ccccc2c2oc(C(=O)Nc3ccc4c(c3)OCCO4)cc12,inactive
20,O=[N+]([O-])c1ccc(S(=O)(=O)Nc2nc(-c3ccccc3)cs2)cc1,inactive
21,Nc1nn2c(-c3ccccc3)cc(=O)[nH]c2c1N=Nc1ccc(O)cc1,inactive
22,Cc1cc([N+](=O)[O-])ccc1N1C(=O)c2ccc(C(=O)Nc3ccccc3C(=O)O)cc2C1=O,inactive
23,O=C(O)c1ccc(N=N/C(=N\Nc2ccc(C(=O)O)cc2)c2ccccc2)cc1,inactive
24,O=C(O)CN1C(=O)/C(=C2\C(=O)N(Cc3ccccc3Cl)c3ccccc32)SC1=S,inactive
25,Cc1c(N)cc(N)cc1C(=O)O,inactive
